Columns and labels:
Assay in all cases: DAPPL (digital affinity profiling via proximity ligation, sequencing); 10 mM Tris-HCl pH 7.5, 50 mM NaCl, 1 mM DTT, 4% glycerol, room temperature, 30 min; GST-TFs on glutathione beads, 16-mer random dsDNA library, 0.1% formaldehyde crosslink after washing; high values mean tight binding
[1] = target: T1, FEV (Homo sapiens, UniProt Q99581 1-238); conditions: protein: recombinant; tags: N-terminal GST; dsDNA, one strand shown
T1 sequence: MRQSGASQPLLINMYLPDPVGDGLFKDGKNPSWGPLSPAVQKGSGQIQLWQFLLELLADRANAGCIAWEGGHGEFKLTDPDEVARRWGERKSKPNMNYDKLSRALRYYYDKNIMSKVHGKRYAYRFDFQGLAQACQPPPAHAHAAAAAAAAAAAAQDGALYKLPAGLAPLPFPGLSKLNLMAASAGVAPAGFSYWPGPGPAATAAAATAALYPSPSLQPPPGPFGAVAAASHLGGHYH
Outline: (§1)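 Beads coated with glutathione captured GST-fused human transcription factors that had been expressed in yeast, and the factors were then given DNA barcodes and pooled with a tag-only sample. The pools were incubated with 200 nmole of a random double-stranded 16-mer DNA library in Tris/NaCl/DTT/glycerol buffer for 30 min at room temperature, washed, crosslinked with 0.1% formaldehyde and proximity-ligated with BsaI/T4 ligase at 37 °C for 1 h. PCR amplification and Illumina NextSeq500 sequencing came last. Binding signal is each hexamer's read frequency for a factor divided by its frequency for the tag-only sample.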

[2] = target: ETV5 (Homo sapiens, UniProt P41161 1-510); conditions: protein: recombinant; tags: N-terminal GST; dsDNA, one strand shown
Sequence of ETV5 (P41161 whole entry): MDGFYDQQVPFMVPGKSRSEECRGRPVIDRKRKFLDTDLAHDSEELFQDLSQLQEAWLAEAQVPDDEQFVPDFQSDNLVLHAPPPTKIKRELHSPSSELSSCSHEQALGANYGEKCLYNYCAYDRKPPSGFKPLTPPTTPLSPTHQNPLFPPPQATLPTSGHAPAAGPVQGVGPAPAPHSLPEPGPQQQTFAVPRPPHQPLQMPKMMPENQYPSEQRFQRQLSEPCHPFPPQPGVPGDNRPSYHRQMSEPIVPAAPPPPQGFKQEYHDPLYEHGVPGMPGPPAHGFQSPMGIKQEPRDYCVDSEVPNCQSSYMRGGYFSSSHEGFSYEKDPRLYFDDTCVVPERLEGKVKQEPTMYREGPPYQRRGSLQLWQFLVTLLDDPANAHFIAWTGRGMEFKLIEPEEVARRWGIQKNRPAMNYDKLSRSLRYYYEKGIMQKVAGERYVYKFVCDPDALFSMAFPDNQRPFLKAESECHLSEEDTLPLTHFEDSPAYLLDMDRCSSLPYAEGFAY
Outline: as §1

[3] = target: HSF1 (Homo sapiens, UniProt Q00613 1-529); conditions: protein: recombinant; tags: N-terminal GST; chain copies: 3; dsDNA, one strand shown
Sequence of HSF1 (Q00613 whole entry): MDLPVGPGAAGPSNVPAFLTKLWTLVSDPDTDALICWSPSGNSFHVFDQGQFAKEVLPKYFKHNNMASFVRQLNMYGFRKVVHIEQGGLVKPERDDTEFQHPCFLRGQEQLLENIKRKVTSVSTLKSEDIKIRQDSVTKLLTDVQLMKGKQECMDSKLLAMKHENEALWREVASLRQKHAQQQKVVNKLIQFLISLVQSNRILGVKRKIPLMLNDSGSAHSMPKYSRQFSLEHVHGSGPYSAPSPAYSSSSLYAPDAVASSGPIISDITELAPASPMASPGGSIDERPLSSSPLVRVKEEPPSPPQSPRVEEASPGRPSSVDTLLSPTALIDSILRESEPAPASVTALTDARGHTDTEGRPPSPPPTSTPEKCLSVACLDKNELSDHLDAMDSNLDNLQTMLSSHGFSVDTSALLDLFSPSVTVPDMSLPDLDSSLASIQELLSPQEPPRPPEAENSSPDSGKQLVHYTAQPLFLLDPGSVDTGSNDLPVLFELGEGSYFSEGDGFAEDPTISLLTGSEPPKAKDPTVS
Outline: as §1

[4] = target: T2, SPIC (Homo sapiens, UniProt Q8N5J4 1-248); conditions: protein: recombinant; tags: N-terminal GST; dsDNA, one strand shown
T2 sequence: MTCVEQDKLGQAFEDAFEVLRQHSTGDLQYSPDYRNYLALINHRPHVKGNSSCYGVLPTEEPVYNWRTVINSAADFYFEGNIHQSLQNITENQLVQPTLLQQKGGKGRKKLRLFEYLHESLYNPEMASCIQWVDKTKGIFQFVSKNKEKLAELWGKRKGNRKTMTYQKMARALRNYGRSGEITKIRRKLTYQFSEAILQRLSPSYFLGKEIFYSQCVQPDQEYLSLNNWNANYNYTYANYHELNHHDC
Outline: as §1

[5] = target: ELF4 (Homo sapiens, UniProt Q99607 1-663); conditions: protein: recombinant; tags: N-terminal GST; dsDNA, one strand shown
Sequence of ELF4 (Q99607 whole entry): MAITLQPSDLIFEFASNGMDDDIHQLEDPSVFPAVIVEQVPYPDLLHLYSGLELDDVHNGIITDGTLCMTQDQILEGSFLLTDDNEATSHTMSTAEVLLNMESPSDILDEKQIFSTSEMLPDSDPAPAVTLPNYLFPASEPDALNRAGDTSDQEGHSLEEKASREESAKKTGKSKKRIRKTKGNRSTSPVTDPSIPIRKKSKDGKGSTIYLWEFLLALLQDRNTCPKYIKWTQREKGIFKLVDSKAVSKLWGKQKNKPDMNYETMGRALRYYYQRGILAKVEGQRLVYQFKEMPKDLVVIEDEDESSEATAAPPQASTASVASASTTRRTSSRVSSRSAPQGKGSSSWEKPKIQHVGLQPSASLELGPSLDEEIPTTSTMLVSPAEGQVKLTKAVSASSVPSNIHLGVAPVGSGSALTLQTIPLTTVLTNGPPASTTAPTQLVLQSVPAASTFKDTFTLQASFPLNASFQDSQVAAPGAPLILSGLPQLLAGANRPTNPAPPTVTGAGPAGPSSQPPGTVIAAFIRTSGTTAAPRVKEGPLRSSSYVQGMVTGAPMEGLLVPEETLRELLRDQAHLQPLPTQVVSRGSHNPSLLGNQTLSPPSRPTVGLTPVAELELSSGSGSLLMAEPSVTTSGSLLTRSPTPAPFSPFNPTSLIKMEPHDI
Outline: as §1

[6] = target: T3, ELK4 (Homo sapiens, UniProt P28324-2 1-405); conditions: protein: recombinant; tags: N-terminal GST; dsDNA, one strand shown
T3 sequence: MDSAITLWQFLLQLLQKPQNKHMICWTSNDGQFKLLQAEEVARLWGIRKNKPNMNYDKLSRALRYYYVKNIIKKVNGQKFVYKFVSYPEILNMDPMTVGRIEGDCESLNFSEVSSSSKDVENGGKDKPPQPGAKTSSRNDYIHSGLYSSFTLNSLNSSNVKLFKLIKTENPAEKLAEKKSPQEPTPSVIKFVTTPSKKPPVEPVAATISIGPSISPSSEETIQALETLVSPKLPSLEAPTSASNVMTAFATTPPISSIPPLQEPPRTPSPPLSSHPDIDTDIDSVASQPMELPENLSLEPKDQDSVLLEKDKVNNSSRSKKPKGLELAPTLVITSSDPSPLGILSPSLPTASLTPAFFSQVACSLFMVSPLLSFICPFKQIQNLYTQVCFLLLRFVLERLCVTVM
Outline: as §1

[7] = target: T4, ETV2 (Homo sapiens, UniProt O00321 1-342); conditions: protein: recombinant; tags: N-terminal GST; dsDNA, one strand shown
T4 sequence: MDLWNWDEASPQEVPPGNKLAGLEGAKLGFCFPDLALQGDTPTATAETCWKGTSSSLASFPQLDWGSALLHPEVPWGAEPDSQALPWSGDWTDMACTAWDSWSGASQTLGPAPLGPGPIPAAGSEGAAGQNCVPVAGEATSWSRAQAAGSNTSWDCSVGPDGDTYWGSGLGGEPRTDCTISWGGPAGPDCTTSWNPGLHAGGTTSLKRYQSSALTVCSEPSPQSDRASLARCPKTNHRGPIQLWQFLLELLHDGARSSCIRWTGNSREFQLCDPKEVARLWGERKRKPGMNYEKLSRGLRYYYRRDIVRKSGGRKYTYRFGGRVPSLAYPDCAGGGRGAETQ
Outline: as §1

[8] = target: T5, ELF3 (Homo sapiens, UniProt P78545 1-371); conditions: protein: recombinant; tags: N-terminal GST; dsDNA, one strand shown
T5 sequence: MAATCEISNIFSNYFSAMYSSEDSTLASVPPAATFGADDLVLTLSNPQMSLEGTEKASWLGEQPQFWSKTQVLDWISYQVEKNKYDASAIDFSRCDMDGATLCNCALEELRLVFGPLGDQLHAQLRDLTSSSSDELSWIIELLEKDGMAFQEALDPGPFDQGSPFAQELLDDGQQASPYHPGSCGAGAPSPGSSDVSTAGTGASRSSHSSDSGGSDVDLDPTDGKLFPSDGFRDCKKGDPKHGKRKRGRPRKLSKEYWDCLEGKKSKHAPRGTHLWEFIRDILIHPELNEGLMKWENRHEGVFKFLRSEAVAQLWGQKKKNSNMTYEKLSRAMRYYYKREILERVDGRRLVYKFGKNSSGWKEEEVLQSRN
Outline: as §1

[9] = target: CRX (Homo sapiens, UniProt O43186 1-299); conditions: protein: recombinant; tags: N-terminal GST; dsDNA, one strand shown
Sequence of CRX (O43186 whole entry): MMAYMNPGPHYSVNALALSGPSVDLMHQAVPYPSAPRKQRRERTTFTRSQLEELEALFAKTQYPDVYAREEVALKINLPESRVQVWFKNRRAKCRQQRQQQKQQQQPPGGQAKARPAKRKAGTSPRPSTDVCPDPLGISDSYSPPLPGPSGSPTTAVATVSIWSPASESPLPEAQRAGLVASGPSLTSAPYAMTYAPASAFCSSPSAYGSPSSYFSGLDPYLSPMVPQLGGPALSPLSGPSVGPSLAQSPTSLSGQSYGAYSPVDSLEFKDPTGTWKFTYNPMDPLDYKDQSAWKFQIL
Outline: as §1

[10] = target: ETV1 (Homo sapiens, UniProt P50549 1-477); conditions: protein: recombinant; tags: N-terminal GST; dsDNA, one strand shown
Sequence of ETV1 (P50549 whole entry): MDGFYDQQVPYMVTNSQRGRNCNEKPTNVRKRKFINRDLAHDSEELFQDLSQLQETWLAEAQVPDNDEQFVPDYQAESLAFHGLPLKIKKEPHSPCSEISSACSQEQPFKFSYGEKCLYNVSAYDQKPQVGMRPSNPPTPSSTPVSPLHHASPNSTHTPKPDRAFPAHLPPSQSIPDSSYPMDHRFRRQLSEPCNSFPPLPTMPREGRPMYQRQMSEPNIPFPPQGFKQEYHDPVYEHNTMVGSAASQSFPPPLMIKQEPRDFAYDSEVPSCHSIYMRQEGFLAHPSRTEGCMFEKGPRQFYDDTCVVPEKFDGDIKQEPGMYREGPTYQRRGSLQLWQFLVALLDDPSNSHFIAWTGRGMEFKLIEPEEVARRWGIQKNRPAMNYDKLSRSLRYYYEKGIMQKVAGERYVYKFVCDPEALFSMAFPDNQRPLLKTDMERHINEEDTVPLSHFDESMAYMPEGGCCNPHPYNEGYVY
Outline: as §1

[11] = target: T6, ERF (Homo sapiens, UniProt P50548 1-548); conditions: protein: recombinant; tags: N-terminal GST; dsDNA, one strand shown
T6 sequence: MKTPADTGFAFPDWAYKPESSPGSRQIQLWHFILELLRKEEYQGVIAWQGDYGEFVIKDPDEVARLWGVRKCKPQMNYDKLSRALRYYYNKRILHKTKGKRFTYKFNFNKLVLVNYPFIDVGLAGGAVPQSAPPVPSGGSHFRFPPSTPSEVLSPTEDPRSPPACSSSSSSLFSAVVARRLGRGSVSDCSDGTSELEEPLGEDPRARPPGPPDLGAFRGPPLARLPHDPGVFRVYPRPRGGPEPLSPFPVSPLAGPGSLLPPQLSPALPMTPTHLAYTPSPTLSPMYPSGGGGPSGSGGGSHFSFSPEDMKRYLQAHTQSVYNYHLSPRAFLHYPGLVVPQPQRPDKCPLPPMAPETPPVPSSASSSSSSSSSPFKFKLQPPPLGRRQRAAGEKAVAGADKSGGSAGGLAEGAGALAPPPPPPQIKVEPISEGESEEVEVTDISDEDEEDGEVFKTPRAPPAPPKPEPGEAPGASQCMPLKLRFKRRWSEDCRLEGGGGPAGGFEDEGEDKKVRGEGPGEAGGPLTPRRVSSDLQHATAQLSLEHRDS
Outline: as §1

[12] = target: T7, ETV3L (Homo sapiens, UniProt Q6ZN32 1-361); conditions: protein: recombinant; tags: N-terminal GST; dsDNA, one strand shown
T7 sequence: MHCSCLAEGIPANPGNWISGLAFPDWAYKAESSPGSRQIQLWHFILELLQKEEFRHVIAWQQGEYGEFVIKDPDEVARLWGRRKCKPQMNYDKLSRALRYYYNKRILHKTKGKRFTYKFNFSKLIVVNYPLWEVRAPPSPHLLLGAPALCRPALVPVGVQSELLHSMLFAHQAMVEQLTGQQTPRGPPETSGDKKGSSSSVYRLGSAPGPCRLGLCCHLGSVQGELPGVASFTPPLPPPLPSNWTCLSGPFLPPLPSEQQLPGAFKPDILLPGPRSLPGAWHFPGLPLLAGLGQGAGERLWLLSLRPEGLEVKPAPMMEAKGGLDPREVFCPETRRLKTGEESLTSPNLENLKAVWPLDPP
Outline: as §1

[13] = target: T8, ETS2 (Homo sapiens, UniProt P15036 1-469); conditions: protein: recombinant; tags: N-terminal GST; dsDNA, one strand shown
T8 sequence: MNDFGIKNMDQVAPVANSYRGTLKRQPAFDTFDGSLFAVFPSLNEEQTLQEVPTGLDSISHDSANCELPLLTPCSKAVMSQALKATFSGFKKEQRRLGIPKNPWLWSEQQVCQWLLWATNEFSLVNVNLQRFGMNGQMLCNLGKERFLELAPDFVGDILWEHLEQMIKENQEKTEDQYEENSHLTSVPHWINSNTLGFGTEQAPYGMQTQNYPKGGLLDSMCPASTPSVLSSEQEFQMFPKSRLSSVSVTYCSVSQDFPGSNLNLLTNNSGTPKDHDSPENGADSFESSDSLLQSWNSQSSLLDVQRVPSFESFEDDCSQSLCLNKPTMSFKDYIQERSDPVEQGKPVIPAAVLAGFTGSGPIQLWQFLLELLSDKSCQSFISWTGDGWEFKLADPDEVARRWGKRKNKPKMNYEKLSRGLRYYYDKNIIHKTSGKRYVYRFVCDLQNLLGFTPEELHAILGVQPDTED
Outline: as §1

[14] = target: T9, SPDEF (Homo sapiens, UniProt O95238 1-335); conditions: protein: recombinant; tags: N-terminal GST; dsDNA, one strand shown
T9 sequence: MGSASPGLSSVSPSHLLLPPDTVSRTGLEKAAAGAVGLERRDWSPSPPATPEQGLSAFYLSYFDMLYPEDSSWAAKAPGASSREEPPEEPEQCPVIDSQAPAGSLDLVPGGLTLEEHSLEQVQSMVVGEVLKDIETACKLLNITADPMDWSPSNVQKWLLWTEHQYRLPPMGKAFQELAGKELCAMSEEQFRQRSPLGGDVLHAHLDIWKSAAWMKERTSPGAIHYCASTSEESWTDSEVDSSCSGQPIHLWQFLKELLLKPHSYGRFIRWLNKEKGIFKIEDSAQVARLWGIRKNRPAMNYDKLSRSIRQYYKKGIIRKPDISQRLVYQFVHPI
Outline: as §1

[15] = target: T10, ETV7 (Homo sapiens, UniProt Q9Y603 1-341); conditions: protein: recombinant; tags: N-terminal GST; dsDNA, one strand shown
T10 sequence: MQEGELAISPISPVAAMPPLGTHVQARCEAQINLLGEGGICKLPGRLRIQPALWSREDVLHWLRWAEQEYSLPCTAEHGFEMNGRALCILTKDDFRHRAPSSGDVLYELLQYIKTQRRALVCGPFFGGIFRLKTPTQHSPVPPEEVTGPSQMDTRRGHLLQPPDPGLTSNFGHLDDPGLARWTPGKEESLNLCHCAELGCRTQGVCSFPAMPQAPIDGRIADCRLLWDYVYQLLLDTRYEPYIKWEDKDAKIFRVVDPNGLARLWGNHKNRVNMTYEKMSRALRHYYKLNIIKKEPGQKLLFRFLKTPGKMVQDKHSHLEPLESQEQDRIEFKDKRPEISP
Outline: as §1

[16] = target: T11, ELF5 (Homo sapiens, UniProt Q9UKW6-2 1-255); conditions: protein: recombinant; tags: N-terminal GST; dsDNA, one strand shown
T11 sequence: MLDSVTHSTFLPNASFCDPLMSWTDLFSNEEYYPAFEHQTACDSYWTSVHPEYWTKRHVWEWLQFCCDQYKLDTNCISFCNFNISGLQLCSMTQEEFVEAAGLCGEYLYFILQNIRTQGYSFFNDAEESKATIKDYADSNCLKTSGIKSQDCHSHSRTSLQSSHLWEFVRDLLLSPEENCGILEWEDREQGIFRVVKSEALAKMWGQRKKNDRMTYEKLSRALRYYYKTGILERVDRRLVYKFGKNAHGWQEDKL
Outline: as §1

[17] = target: T12, ETV3 (Homo sapiens, UniProt P41162-2 1-143); conditions: protein: recombinant; tags: N-terminal GST; dsDNA, one strand shown
T12 sequence: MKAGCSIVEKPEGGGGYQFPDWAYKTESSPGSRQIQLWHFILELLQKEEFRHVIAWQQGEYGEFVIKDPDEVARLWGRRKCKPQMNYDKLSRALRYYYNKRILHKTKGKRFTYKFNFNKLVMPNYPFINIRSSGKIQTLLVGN
Outline: as §1

[18] = target: ETV6 (Homo sapiens, UniProt P41212 1-452); conditions: protein: recombinant; tags: N-terminal GST; dsDNA, one strand shown
Sequence of ETV6 (P41212 whole entry): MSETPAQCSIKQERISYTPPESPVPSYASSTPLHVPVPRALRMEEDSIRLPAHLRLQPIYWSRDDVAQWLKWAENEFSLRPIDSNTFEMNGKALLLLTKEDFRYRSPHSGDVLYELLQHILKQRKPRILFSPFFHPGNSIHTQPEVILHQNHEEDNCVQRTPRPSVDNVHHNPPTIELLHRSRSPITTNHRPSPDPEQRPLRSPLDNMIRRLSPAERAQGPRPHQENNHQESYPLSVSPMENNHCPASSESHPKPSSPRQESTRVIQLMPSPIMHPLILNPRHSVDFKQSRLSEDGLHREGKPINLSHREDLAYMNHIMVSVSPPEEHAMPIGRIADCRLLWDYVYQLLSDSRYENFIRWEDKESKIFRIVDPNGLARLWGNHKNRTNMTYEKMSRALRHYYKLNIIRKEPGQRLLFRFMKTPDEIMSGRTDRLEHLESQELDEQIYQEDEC
Outline: as §1

Row | Sequence | binding signal [1] | binding signal [2] | binding signal [3] | binding signal [4] | binding signal [5] | binding signal [6] | binding signal [7] | binding signal [8] | binding signal [9] | binding signal [10] | binding signal [11] | binding signal [12] | binding signal [13] | binding signal [14] | binding signal [15] | binding signal [16] | binding signal [17] | binding signal [18]
1 | TCCCTT | 1.51 fold enrichment (6-mer frequency, TF over GST control) | 1.5 fold enrichment (6-mer frequency, TF over GST control) | 1.51 fold enrichment (6-mer frequency, TF over GST control) | 1.66 fold enrichment (6-mer frequency, TF over GST control) | 1.68 fold enrichment (6-mer frequency, TF over GST control) | 1.41 fold enrichment (6-mer frequency, TF over GST control) | 1.32 fold enrichment (6-mer frequency, TF over GST control) | 1.5 fold enrichment (6-mer frequency, TF over GST control) | 1.69 fold enrichment (6-mer frequency, TF over GST control) | 1.49 fold enrichment (6-mer frequency, TF over GST control) | 1.57 fold enrichment (6-mer frequency, TF over GST control) | 1.64 fold enrichment (6-mer frequency, TF over GST control) | 1.67 fold enrichment (6-mer frequency, TF over GST control) | 1.61 fold enrichment (6-mer frequency, TF over GST control) | 1.57 fold enrichment (6-mer frequency, TF over GST control) | 1.72 fold enrichment (6-mer frequency, TF over GST control) | 1.54 fold enrichment (6-mer frequency, TF over GST control) | 1.53 fold enrichment (6-mer frequency, TF over GST control)
2 | CTCAAA | 1.28 fold enrichment (6-mer frequency, TF over GST control) | 1.18 fold enrichment (6-mer frequency, TF over GST control) | 1.24 fold enrichment (6-mer frequency, TF over GST control) | 1.2 fold enrichment (6-mer frequency, TF over GST control) | 1.18 fold enrichment (6-mer frequency, TF over GST control) | 1.2 fold enrichment (6-mer frequency, TF over GST control) | 1.16 fold enrichment (6-mer frequency, TF over GST control) | 1.32 fold enrichment (6-mer frequency, TF over GST control) | 1.25 fold enrichment (6-mer frequency, TF over GST control) | 1.2 fold enrichment (6-mer frequency, TF over GST control) | 1.11 fold enrichment (6-mer frequency, TF over GST control) | 1.16 fold enrichment (6-mer frequency, TF over GST control) | 1.2 fold enrichment (6-mer frequency, TF over GST control) | 1.14 fold enrichment (6-mer frequency, TF over GST control) | 1.14 fold enrichment (6-mer frequency, TF over GST control) | 1.16 fold enrichment (6-mer frequency, TF over GST control) | 1.2 fold enrichment (6-mer frequency, TF over GST control) | 1.21 fold enrichment (6-mer frequency, TF over GST control)
